Compound activity (PubChem BioAssay)
This is a sample that favours compounds with a hit; in the whole collection about 4.6% have one here.
HSF1 inh – HSF1 inhibitors in luciferase reporter cells, primary screen, cell-based, NIH3T3, luminescence | AID 2098, 2009 | hit rate 0.77% among 300,000 | NIH3T3-HGL HSE-luciferase, MG132-induced, luminescence 8 h; active compounds read low | activity change, negative = inhibition, % at 7.5 µM (by protocol);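 active = more than half of replicate wells show activity change below -50%, luminescence cut by over half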;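 note: luciferase reports HSF-1 transcriptional activity via heat shock element; 0% = median of DMSO wells and -100% = zero luminescence signal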
FXN GAA850 act – FXN promoter activators, primary screen, cell-based, luciferase luminescence, HEK293 lucGAA850. activation, % at 6 µM. HEK293 lucGAA850 FXN promoter luciferase reporter, 24 h; percent of 10 µM SAHA response. AID 540364, 2011. hit rate 0.56% among 360,000;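 active = activation above the average of all compounds screened plus 3 SD, cutoff fixed separately per campaign, cut at about 7.5% in these data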;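 note: 0% = DMSO wells and 100% = 10 µM SAHA wells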
HSF-1 act – HSF-1 activators, primary screen, NIH3T3-HGL cells, MG132 stress, luminescence, single point; NIH3T3-HGL HSF-1 luciferase reporter, 8 h; 100% = twice DMSO control signal; activation, % at 9 µM; hit rate 1.7% among 300,000;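 active = mean replicate activation of at least 50% with a set share of replicates each reaching 50%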;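 note: 0% = median of the neutral control wells and 100% = twice that signal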
AHR act – AHR activators, primary screen, cell-based, luminescence, luciferase reporter, human; Aryl hydrocarbon receptor (Homo sapiens), P35869; activation, % at 5 µM; hit rate 2.5% among 320,000; AHR-responsive luciferase reporter cells; in the data active = activation above about 47%;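 note: 0% = vehicle wells and 100% = reference agonist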
Target sequence (P35869 whole entry, looked up): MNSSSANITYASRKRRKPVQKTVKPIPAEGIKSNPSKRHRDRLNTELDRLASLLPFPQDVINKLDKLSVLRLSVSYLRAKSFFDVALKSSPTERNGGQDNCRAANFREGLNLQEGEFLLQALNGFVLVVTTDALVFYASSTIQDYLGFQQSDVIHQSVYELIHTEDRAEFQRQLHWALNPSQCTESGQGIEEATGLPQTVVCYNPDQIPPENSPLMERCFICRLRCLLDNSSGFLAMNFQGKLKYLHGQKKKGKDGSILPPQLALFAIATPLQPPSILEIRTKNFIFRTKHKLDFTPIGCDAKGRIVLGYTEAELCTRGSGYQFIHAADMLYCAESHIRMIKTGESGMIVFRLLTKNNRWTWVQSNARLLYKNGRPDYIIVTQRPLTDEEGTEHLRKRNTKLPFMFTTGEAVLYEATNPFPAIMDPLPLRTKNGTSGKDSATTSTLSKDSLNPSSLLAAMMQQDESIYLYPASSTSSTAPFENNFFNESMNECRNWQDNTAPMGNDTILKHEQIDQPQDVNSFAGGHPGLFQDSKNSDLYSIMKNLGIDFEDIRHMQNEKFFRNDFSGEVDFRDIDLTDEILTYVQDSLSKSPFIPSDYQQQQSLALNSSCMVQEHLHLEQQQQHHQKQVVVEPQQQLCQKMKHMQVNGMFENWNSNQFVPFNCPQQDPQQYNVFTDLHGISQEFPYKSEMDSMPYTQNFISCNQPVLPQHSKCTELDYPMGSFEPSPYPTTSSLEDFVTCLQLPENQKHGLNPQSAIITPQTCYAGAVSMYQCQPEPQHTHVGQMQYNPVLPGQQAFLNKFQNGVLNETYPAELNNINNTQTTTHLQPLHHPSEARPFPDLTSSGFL
The depositor's hits bear a star.

Results for Cc1nn(C)cc1CN(C)C(=O)CC12CC3CC(CC(C3)C1)C2 ?
HSF1 inh: 1; FXN GAA850 act: 1; HSF-1 act: 2; AHR act: -1

How did Nc1nc(F)nc2c1ncn2[C@@H]1O[C@H](CO)[C@@H](O)[C@@H]1O do in these assays?
HSF1 inh: 1; FXN GAA850 act: 0; HSF-1 act: -1; AHR act: -2

What do the screens show for `Cc1ccc2nc(SCC(=O)c3c(C)[nH]c4ccccc34)[nH]c2c1`?
HSF1 inh: 8; FXN GAA850 act: 1; HSF-1 act: 6; AHR act: 53*

How did Cc1cc(C)nc(Nc2n[nH]c(-c3ccccc3Cl)n2)n1 do in these assays?
HSF1 inh: 20; FXN GAA850 act: 1; HSF-1 act: 32; AHR act: 17

How did Cc1csc(NC(=O)CSc2nnc(CCNC(=O)c3cccs3)n2C)n1 do in these assays?
HSF1 inh: -7; FXN GAA850 act: 1; HSF-1 act: 3; AHR act: 1

How did Cc1ccc2nc(-c3cccc(S(=O)(=O)N(C)C)c3)cn2c1 do in these assays?
HSF1 inh: -5; FXN GAA850 act: 1; HSF-1 act: 16; AHR act: 26

Results for CCOC(=O)C1(C)CCCCN1C(=O)c1ccnc(Cl)c1 (configuration not stated) ?
FXN GAA850 act: 1

What do the screens show for `c1ccc2c(-c3cn4ccccc4n3)c[nH]c2c1`?
HSF1 inh: -4; HSF-1 act: -10; AHR act: 54*

Results for c1ccc(-c2cn3nc(-c4ccccc4)sc3n2)cc1 ?
HSF1 inh: -56*; FXN GAA850 act: 1; HSF-1 act: -61; AHR act: 12

How did Cc1cccc(/C=C2\CCC(=C3SCCCS3)C2=O)c1 do in these assays?
HSF1 inh: -22; FXN GAA850 act: -5; HSF-1 act: -26; AHR act: -4

Results for C/C(N)=C(/C#N)C(=O)CSc1nn(-c2ccc(Cl)cc2)c(=S)s1 ?
HSF1 inh: 57; FXN GAA850 act: 4; HSF-1 act: 99*; AHR act: 8

What do the screens show for `CCCCCn1cnc2sc(-c3ccccc3)cc2c1=O`?
HSF1 inh: 30; FXN GAA850 act: 4; HSF-1 act: 57*; AHR act: -8

Results for COc1ccc(OC)c(C(=O)NC(CC(N)=O)c2ccc(NCCOc3ccccc3)c([N+](=O)[O-])c2)c1 (configuration not stated) ?
HSF1 inh: 5; FXN GAA850 act: 1; HSF-1 act: 0; AHR act: 4

What do the screens show for `CCC(C)/C(C)=N/NC(=O)c1ccccc1OCCOc1ccccc1` (configuration not stated)?
HSF1 inh: 7; FXN GAA850 act: 4; HSF-1 act: 13; AHR act: 79*

How did O=S(=O)(CCc1nc2ccccc2s1)c1ccc(Cl)cc1 do in these assays?
HSF1 inh: 6; FXN GAA850 act: -1; HSF-1 act: -1; AHR act: -1

How did O=C(/C=C/c1ccc(Cl)cc1)Nc1nccs1 do in these assays?
HSF1 inh: 38; FXN GAA850 act: 0; HSF-1 act: 63*

What do the screens show for `Cc1cccc(-n2nnc3cnn(C)c3c2=O)c1`?
HSF1 inh: 0; FXN GAA850 act: 1; HSF-1 act: 12; AHR act: 60*

Results for COC(=O)C1C(=O)OC(C)(C)C1C(C)C(=O)c1ccc(C)cc1C (configuration not stated) ?
HSF1 inh: 3; FXN GAA850 act: -2; HSF-1 act: 9; AHR act: 3

What do the screens show for `Cc1cccc2cc(C#N)c(SCC(=O)Nc3ccccc3N3CCOCC3)nc12`?
HSF1 inh: -13; FXN GAA850 act: 1; HSF-1 act: -13; AHR act: 33

How did COc1cccc(C(=O)NC(=S)Nc2ccccc2N2CCCC2)c1 do in these assays?
HSF1 inh: 1; FXN GAA850 act: -2; HSF-1 act: 31; AHR act: 49*

Results for Cc1ccc2nc(-c3sc4nc(C)cc(C)c4c3N)[nH]c2c1 ?
HSF1 inh: -61*; FXN GAA850 act: 4; HSF-1 act: -66; AHR act: -10

How did CC(=O)Nc1ccc(NC(=O)CSc2nccn2Cc2ccc(Cl)cc2)cc1 do in these assays?
HSF1 inh: 2; FXN GAA850 act: -1; HSF-1 act: 21; AHR act: 0

Results for COc1ccc(OC)c(/C=C/C(=O)c2ccc3c(c2)OCCO3)c1 ?
HSF1 inh: 53; FXN GAA850 act: 3; HSF-1 act: 66*; AHR act: 24

How did Cc1occc1C(=O)Nc1ccccc1NC(=O)c1ccoc1C do in these assays?
HSF1 inh: -14; FXN GAA850 act: 0; HSF-1 act: -12; AHR act: 7

What do the screens show for `CCCc1nc(Nc2nc3ccccc3o2)nc(C)c1C(=O)OCC`?
HSF1 inh: 33; FXN GAA850 act: 6; HSF-1 act: 64*; AHR act: 13

What do the screens show for `COCCCNC(=O)c1cn(CC(C)C)c(=O)c2c1c1ccccc1n2C`?
HSF1 inh: -75*; FXN GAA850 act: -2; HSF-1 act: -82; AHR act: 2

How did COc1ccc(NC(=S)NNC(=O)c2cccnc2)cc1OC do in these assays?
HSF1 inh: -4; FXN GAA850 act: 0; HSF-1 act: 0; AHR act: 3

How did Cc1ccc(NC(=O)CSc2ncccc2C(=O)Oc2cccc([N+](=O)[O-])c2)cc1Cl do in these assays?
HSF1 inh: 32; FXN GAA850 act: 4; HSF-1 act: 82*; AHR act: 25

How did CCOC(=O)c1[nH]c2ccccc2c1NC(=S)Nc1cc(C)ccc1C do in these assays?
HSF1 inh: 4; FXN GAA850 act: 2; HSF-1 act: 17; AHR act: 60*

Results for Cc1nnc(NC(=O)c2csc3c2CCC(C)C3)s1 (configuration not stated) ?
HSF1 inh: 9; FXN GAA850 act: 2; HSF-1 act: 20; AHR act: 15

How did NC(=O)C1CCN(c2oc(-c3cccs3)nc2S(=O)(=O)c2ccc(Cl)cc2)CC1 do in these assays?
FXN GAA850 act: -1; AHR act: 1

What do the screens show for `C[C@H](CO)N1C[C@H](C)[C@@H](CN(C)C(=O)Nc2ccc3c(c2)OCO3)Oc2ccc(NC(=O)Cc3ccccc3)cc2C1=O`?
FXN GAA850 act: -1; AHR act: 2

What do the screens show for `O=C(Nc1ccc(Cl)c([N+](=O)[O-])c1)c1cnccn1`?
HSF1 inh: 6; FXN GAA850 act: 1; HSF-1 act: -4; AHR act: 70*

How did O=C1N/C(=N\N=C\c2cccs2)SC1Cc1cccc(Cl)c1Cl (configuration not stated) do in these assays?
HSF1 inh: -36; FXN GAA850 act: 1; HSF-1 act: -47; AHR act: 7

What do the screens show for `O=C(Nc1ccc(-c2nc3ccccc3o2)cc1)c1cccnc1`?
HSF1 inh: 23; FXN GAA850 act: 1; HSF-1 act: 55*; AHR act: 40

What do the screens show for `O=C1C(c2c(O)[nH]c3ccccc23)=Nc2ccccc21`?
HSF1 inh: 9; FXN GAA850 act: -1; HSF-1 act: 9; AHR act: 60*

What do the screens show for `Cc1cc(N/N=C/c2ccc(O)c(C)c2O)nc(-c2ccccc2O)n1`?
HSF1 inh: -59*; FXN GAA850 act: -9; HSF-1 act: -62; AHR act: 1

How did COc1ccc(/C(C)=N/Nc2nc(C)c(C(C)=O)s2)cc1 do in these assays?
HSF1 inh: -3; FXN GAA850 act: 3; HSF-1 act: 1; AHR act: 3
